# Assay results: the supplement of paper PMC6522484
# ± gives the standard deviation of the averaged measurements.
# Key:
# DLD1 [1] = assay: cell viability (CellTiter-Glo) relative to plate median (fraction of plate median); higher = more viable cells; conditions: 5 µM; treatment time 24 h; reporter: 7TFP
# How it was run: (§1)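 After seeding in 384-well plates, colorectal cancer cell lines carrying stable lentiviral TCF/Wnt firefly luciferase reporters (7TFP or TCF4/Wnt) were left 24 h. Library compounds were then added at a final 5 µM for 24 h. A Tecan F500 reader measured firefly luciferase or CellTiterGlo luminescence on parallel plates, with each well normalised to the plate median by webcellHTS2 (additive, no log transformation), and two independent replicates averaged.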
# HCT116 = assay: as above; conditions: 5 µM; treatment time 24 h; reporter: TCF4/Wnt
# How it was run: as §1
# SW480 [2] = assay: as above; conditions: 5 µM; treatment time 24 h; reporter: 7TFP
# How it was run: as §1
# DLD1 [3] = assay: TCF/Wnt firefly luciferase reporter signal relative to plate median (fraction of plate median); higher = higher Wnt reporter signal; conditions: 5 µM; treatment time 24 h; reporter: 7TFP
# How it was run: as §1
# SW480 [4] = assay: as above; conditions: 5 µM; treatment time 24 h; reporter: 7TFP
# How it was run: as §1
Compound,cell viability (DLD1 [1]),cell viability (HCT116),cell viability (SW480 [2]),TCF/Wnt firefly luciferase reporter signal (DLD1 [3]),TCF/Wnt firefly luciferase reporter signal (SW480 [4])
N[C@H]1C(O)O[C@H](CO)[C@@H](O)[C@@H]1O (stereo not given in full),0.973 ± 0.037,0.993 ± 0.024,0.99 ± 0.013,1.12,1.06 ± 0.021
CCOc1ccc(C(=O)c2cc(O)c(OC)c(OC)c2O)cc1,0.982 ± 0.054,0.925 ± 0.11,0.9935 ± 0.0021,1.09,0.948 ± 0.062
CC1=CCc2c(cc3oc(C)cc(=O)c3c2O)OC1,1 ± 0.084,1.02 ± 0.033,1.06 ± 0.071,1.18 ± 0.15,1.11 ± 0.085
N=c1ccn2c(n1)O[C@H]1[C@H](O)[C@@H](CO)O[C@H]12,1.16 ± 0.078,0.942 ± 0.034,1.15 ± 0.028,1.08 ± 0.11,1.1
Nc1ncnc2c1ncn2[C@@H]1O[C@H](CO)[C@@H](O)[C@@H]1O,0.9735 ± 0.0078,1.01 ± 0.021,0.975 ± 0.034,1.08 ± 0.064,1.05 ± 0.05
CC(C)[C@H]1CC[C@H](C(=O)N[C@H](Cc2ccccc2)C(=O)O)CC1,0.905 ± 0.0028,0.972 ± 0.0014,0.973 ± 0.067,1.03 ± 0.014,0.983 ± 0.014
C[C@H]1COC2=C1C(=O)C(=O)c1c2ccc2c1CCCC2(C)C,1.15 ± 0.2,1.12 ± 0.042,1.08 ± 0.014,1.05 ± 0.096,0.906 ± 0.12
C[C@H](CCC(=O)O)[C@H]1CC[C@H]2[C@@H]3CC[C@@H]4C[C@H](O)CC[C@]4(C)[C@H]3C[C@H](O)[C@]12C,0.982 ± 0.025,1.04 ± 0.11,1 ± 0.024,1.03 ± 0.13,1.01 ± 0.053
CC(C(=O)O)c1ccc(C(=O)c2cccs2)cc1 (stereo not given),1.01 ± 0.021,1.025 ± 0.0071,1.02 ± 0.014,0.996 ± 0.021,0.999 ± 0.072
O=C(O)c1ccccc1,1.06 ± 0.096,1.02 ± 0.021,1.02 ± 0.014,1.12 ± 0.071,0.951 ± 0.037
CC(C)=CCc1c2c(c3occ(-c4ccc(O)cc4)c(=O)c3c1O)C=CC(C)(C)O2,0.955 ± 0.093,0.98 ± 0.028,0.99 ± 0.015,1.1 ± 0.099,0.914 ± 0.099
O=c1c(O)c(-c2ccc(O)c(O)c2)oc2cc(O)cc(O)c12,0.9445 ± 0.00071,0.9265 ± 0.0021,1 ± 0.036,0.936 ± 0.062,0.983 ± 0.067
Oc1cc(O)c2c(c1)O[C@H](c1cc(O)c(O)c(O)c1)[C@H](O)C2,0.94 ± 0.059,0.897 ± 0.19,0.973 ± 0.024,0.925 ± 0.024,1.07
CCCCCCc1ccc(O)cc1O,1.04 ± 0.061,1.14 ± 0.021,1.07,1.09 ± 0.014,1 ± 0.11
CC[C@]1(O)C[C@H]2CN(CCc3c([nH]c4ccccc34)[C@@](C(=O)OC)(c3cc4c(cc3OC)N(C=O)[C@H]3[C@@](O)(C(=O)OC)[C@H](OC(C)=O)[C@]5(CC)C=CCN6CC[C@]43[C@@H]65)C2)C1,1.01 ± 0.16,0.53 ± 0.064,1.17 ± 0.035,0.666 ± 0.091,0.713 ± 0.075
C#CCCCCCCCCCCCc1ccco1,0.997 ± 0.033,1.03 ± 0.014,1.075 ± 0.0071,1.145 ± 0.0071,0.953 ± 0.096
CC(C)CCCC(C)C1CCC2C3=CCC4CC(O)CCC4(C)C3CCC21C (stereo not given),1.05 ± 0.064,1.07 ± 0.11,1.02 ± 0.043,0.891 ± 0.083,0.897 ± 0.12
CC(C)C[C@H](NC(=O)[C@@H]1CCCN1)C(=O)N1CCNC(=O)C1=O [Prolyl-leucyl-diketopiperazine],1.02 ± 0.035,0.993 ± 0.011,0.984 ± 0.0042,1.04 ± 0.13,1.025 ± 0.0071
CC12CCC(CC1=O)C2(C)C (stereo not given),0.974 ± 0.037,0.941 ± 0.2,1.04 ± 0.05,1.02 ± 0.061,0.969 ± 0.14
CC(NCCc1ccc(O)cc1)C(O)c1ccc(O)cc1 (stereo not given),0.914 ± 0.1,0.929 ± 0.1,0.933 ± 0.056,0.981 ± 0.07,0.913 ± 0.027
C=C(C)[C@@H]1CC[C@]2(C(=O)O[C@@H]3O[C@H](CO[C@@H]4O[C@H](CO)[C@@H](O[C@@H]5O[C@@H](C)[C@H](O)[C@@H](O)[C@H]5O)[C@H](O)[C@H]4O)[C@@H](O)[C@H](O)[C@H]3O)CC[C@]3(C)[C@H](C[C@@H](O)[C@@H]4[C@@]5(C)[C@@H](CC(=O)O)OC(C)(C)[C@@H]5CC[C@]43C)[C@@H]12 [Isochiisanoside (6)],0.92 ± 0.055,0.934 ± 0.0028,0.915 ± 0.066,0.953 ± 0.15,0.945 ± 0.0071
O=C(O)c1cccnc1,1.05 ± 0.042,1.01 ± 0.11,1.06 ± 0.05,0.969 ± 0.039,0.976 ± 0.062
COc1ccc(-c2oc3ccccc3c(=O)c2O)cc1OC,0.969 ± 0.087,0.912 ± 0.024,1.05,0.923 ± 0.0099,1.18 ± 0.028
CC(=O)OCC(=O)[C@@]12OC3(CCCC3)O[C@@H]1C[C@H]1[C@@H]3CCC4=CC(=O)C=C[C@]4(C)[C@@]3(F)[C@@H](O)C[C@@]12C,0.985 ± 0.021,0.896 ± 0.16,0.965 ± 0.023,0.82 ± 0.093,0.771 ± 0.28
CN1CCCN=C1/C=C/c1cccs1,0.984 ± 0.022,0.903 ± 0.093,1.05,1.135 ± 0.0071,0.994 ± 0.037
COc1ccc2c(c1)OC1(O)COc3cc(OC)c(OC)cc3C1=C2 (stereo not given),1.01 ± 0.035,1.05 ± 0.05,1.08 ± 0.035,0.985 ± 0.13,0.895 ± 0.075
